The sample as a whole holds a higher share of hits than the screen did.
SIRT5 block: blocks human SIRT5 desuccinylation of peptide | Q9NXA8 | Purified SirT5, succinyl-peptide AMC, trypsin-coupled fluorescence | inhibition, % at 15 µM | hit rate 1.1% among 330,000; in the data active means inhibition above about 15%
HDAC3 inhib: inhibitors of human histone deacetylase 3; O15379; recombinant HDAC3, fluorogenic peptide/trypsin coupled, fluorescence; inhibition, % at 8.3 µM; hit rate 0.15% among 320,000; AID 2718; in the data active means inhibition above about 26%, passing the limit was not always enough
PDI inh: blocks human protein disulfide isomerase activity | P07237 | PDI insulin aggregation turbidity, A650, 90 min | inhibition, % at 10 µM | hit rate 0.052% among 350,000;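 active means mean inhibition across replicates of 30% or more, whatever share of single replicates reach that level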
ERp5 inh: inhibitors of human ERp5. AID 651711. Q15084. ERp5 insulin aggregation, absorbance 650 nm, 90 min. hit rate 0.05% among 350,000. inhibition, % at 9.99 µM;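 active means mean replicate inhibition above about 25%, with every replicate also reaching it, limit read from the data, passing the limit was not always enough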
Target sequence (Q15084 whole entry, looked up): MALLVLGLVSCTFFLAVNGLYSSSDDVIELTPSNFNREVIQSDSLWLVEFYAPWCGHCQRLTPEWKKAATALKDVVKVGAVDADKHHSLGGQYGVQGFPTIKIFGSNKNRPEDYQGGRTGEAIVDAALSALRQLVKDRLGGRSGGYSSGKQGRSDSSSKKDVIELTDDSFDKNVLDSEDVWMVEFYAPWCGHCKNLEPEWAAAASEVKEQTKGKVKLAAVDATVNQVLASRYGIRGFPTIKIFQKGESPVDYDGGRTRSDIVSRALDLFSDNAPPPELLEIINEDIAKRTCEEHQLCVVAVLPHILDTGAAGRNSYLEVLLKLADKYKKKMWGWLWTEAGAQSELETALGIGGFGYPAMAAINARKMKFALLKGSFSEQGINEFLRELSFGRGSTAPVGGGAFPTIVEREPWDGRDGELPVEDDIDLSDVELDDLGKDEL
ERAP1 HTS inh: blocks human ERAP1 aminopeptidase activity | Q9NZ08 | recombinant ERAP1, Leu-AMC fluorescence, 60 min | inhibition, % at 10.7 µM | hit rate 0.15% among 340,000;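 active means mean replicate inhibition of at least 30%, or all replicates individually reaching that 30% level; inactive means mean below 30% and not every replicate reaching it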
Each line names hits and unclear results; the compound was inactive in the other large screens.

O=S(=O)(c1ccc(F)cc1)N1CCCCN2[C@H](CO)[C@@H](c3ccc(-c4ccccc4F)cc3)[C@H]2C1	SIRT5 block 22 (no result: HDAC3 inhib, PDI inh)
Cc1cc(/C=C2/NC(=O)N(Cc3ccccc3F)C2=O)c(C)n1-c1ccccn1	HDAC3 inhib 44 (no result: SIRT5 block, ERp5 inh, ERAP1 HTS inh)
Cc1noc(NS(=O)(=O)c2ccc(NC(=O)c3cnc4scc(C)n4c3=O)cc2)c1C	SIRT5 block 15 (no result: PDI inh)
COc1ccc(OC)c(NC2c3ncccc3C(=O)N2Cc2ccco2)c1 (stereo not drawn)	SIRT5 block 16 (no result: HDAC3 inhib)
O=C(c1ccccc1)c1ccc2nc(-c3ccc(NC(=O)c4ccccc4F)cc3)[nH]c2c1	none (no result: SIRT5 block, ERp5 inh, ERAP1 HTS inh)
CN(C)CCOC(=O)CC12CC3CC(C1)CC(CC(=O)OCCN(C)C)(C3)C2	none
Cc1ccc(S(=O)(=O)NN2C(=O)c3ccccc3NC2c2ccccc2)cc1 (stereo not drawn)	none
CC(C)NC(=O)c1cccc(NC(=O)CC2SC(N3CCCCC3)=NC2=O)c1 (stereo not drawn)	none (no result: HDAC3 inhib)
COc1cc(CN(CC(C)C)S(=O)(=O)c2ccccc2Br)cc(OC)c1	none (no result: SIRT5 block, HDAC3 inhib)
COc1ccc2c(c1)oc(=O)c1cc(OC)ccc12	none (no result: PDI inh)
Cc1ccc(S(=O)(=O)Nc2ccc3c(c2)CC(=O)N([C@@H](C)CO)C[C@@H](C)[C@H](CN(C)Cc2ccc(Oc4ccccc4)cc2)O3)cc1	SIRT5 block 22 (no result: HDAC3 inhib, PDI inh)
COc1ccccc1NC(=O)CCCCC(=O)Nc1ccccc1OC	SIRT5 block 16
O=C(N/N=C/c1coc2ccccc2c1=O)c1cc(Br)c(O)c(Br)c1	HDAC3 inhib 46.2
C[C@@H]1CN([C@H](C)CO)C(=O)Cc2cc(NS(=O)(=O)c3ccc(Cl)cc3)ccc2O[C@H]1CN(C)Cc1ccc2c(c1)OCO2	none (no result: HDAC3 inhib, PDI inh)
C[C@@H]1CN([C@@H](C)CO)C(=O)c2cc(C3=CCCC3)cnc2O[C@@H]1CN(C)Cc1ccccc1C(=O)O	none (no result: HDAC3 inhib, PDI inh)
COc1ccc(NC(=O)N(C)C[C@H]2OCCCC[C@H](C)Oc3ccc(NS(=O)(=O)c4ccccc4)cc3C(=O)N([C@@H](C)CO)C[C@H]2C)cc1	none (no result: HDAC3 inhib, PDI inh)
O=C(C[C@H]1CC[C@@H]2[C@H](COC[C@@H](O)CN2C(=O)Nc2ccc(F)cc2)O1)NCCc1ccncc1	none (no result: HDAC3 inhib, PDI inh)
C[C@@H]1CCCCO[C@@H](CN(C)C(=O)NC2CCCCC2)[C@H](C)CN([C@H](C)CO)C(=O)c2cc(NC(=O)c3ccncc3)ccc2O1	none (no result: HDAC3 inhib, PDI inh)
COc1ccc(-n2nnc3c(=O)n(CC(=O)N4CCCCC4)cnc32)cc1	SIRT5 block 15 (no result: PDI inh)
O=C(C[C@H]1C[C@H]2c3cc(NS(=O)(=O)c4ccc(F)cc4)ccc3O[C@H]2[C@H](CO)O1)NCc1ccc(-c2ccccc2)cc1	SIRT5 block 18 (no result: HDAC3 inhib, PDI inh)
N[C@@H](Cc1ccc(O)c(O)c1)C(=O)O	SIRT5 block 15 (no result: HDAC3 inhib)
CCCCC(=O)Nc1ccc2c(c1)nc(CCNC(=O)c1ccco1)n2C	SIRT5 block 23
C[C@@H]1CCCCO[C@H](CN(C)Cc2ccc(C(F)(F)F)cc2)[C@H](C)CN([C@H](C)CO)C(=O)c2cc(NS(=O)(=O)c3cccs3)ccc2O1	SIRT5 block 16 (no result: HDAC3 inhib, PDI inh)
COc1cccc(CN(CCC(C)C)S(=O)(=O)c2cc(Br)ccc2Br)c1	SIRT5 block 28 (no result: HDAC3 inhib, ERAP1 HTS inh)
COc1cc(C2C(C#N)=C(N)Oc3c2ccc2ccccc32)ccc1OCC(=O)Nc1ccc(C)cc1 (stereo not drawn)	SIRT5 block 20
COc1ccc2c3c(n(C)c2c1)[C@H](CO)N(C(=O)C1CCC1)CC31CN(C(=O)CN(C)C)C1	none (no result: HDAC3 inhib, PDI inh)
O=C(CCCCCNC(=S)Nc1ccccc1)C[N+](=O)[O-]	HDAC3 inhib 29
[N-]=C=C1C(=O)NC(=O)C([n+]2ccc(-c3ccncc3)cc2)C1c1ccccc1C(F)(F)F (stereo not drawn)	none
CCCn1c2ccccc2c2nnc(SCCN3CCOCC3)nc21	SIRT5 block 19
C[C@@H]1CN([C@H](C)CO)C(=O)c2cccc(NC(=O)Nc3cccc4ccccc34)c2O[C@@H]1CN(C)S(=O)(=O)c1cccs1	none (no result: HDAC3 inhib, PDI inh)
O=C(Oc1ccccc1)N1CCCC1	none
C/C=C/c1ccc([C@@H]2[C@@H](CO)N(C(C)=O)[C@H]2CN(C(=O)COC)C(C)C)cc1	SIRT5 block 34 (no result: HDAC3 inhib, PDI inh, ERAP1 HTS inh)
CC(=O)N(C)C[C@H]1Oc2cc(-c3ccccc3)ccc2S(=O)(=O)N([C@@H](C)CO)C[C@H]1C	none (no result: HDAC3 inhib, PDI inh)
C/C(=N\NC(=O)c1ccc(Br)cc1)c1cccc(NC(=O)c2cccnc2)c1	SIRT5 block 20
COc1ccc(-c2csc3nc[nH]c(=O)c23)cc1	SIRT5 block 23
Cc1noc(C)c1NC(=O)N(C)C[C@H]1Oc2ccc(NC(=O)CCCCCC(=O)Nc3ccccc3N)cc2C(=O)N([C@@H](C)CO)C[C@@H]1C	none (no result: SIRT5 block, HDAC3 inhib, PDI inh)
CN1C(=O)c2cc(NS(=O)(=O)c3ccc(Cl)cc3)ccc2OC[C@H]2O[C@@H](CC(=O)N3CCc4ccccc4C3)CC[C@@H]21	SIRT5 block 16 (no result: HDAC3 inhib, PDI inh)
C[C@@H]1CN([C@@H](C)CO)C(=O)c2cc(NC(=O)C3CC3)ccc2O[C@@H]1CN(C)S(=O)(=O)c1cn(C)cn1	SIRT5 block 25 (no result: HDAC3 inhib, PDI inh)
Cc1ccc(-c2ccc3c(c2)O[C@H](CN(C)Cc2cccnc2)[C@H](C)CN([C@@H](C)CO)S3(=O)=O)cc1	SIRT5 block 15 (no result: HDAC3 inhib, PDI inh)
CC(=O)N1CC2(C1)[C@H](c1ccccc1)[C@@H](CO)N2C(=O)c1ccncc1	none (no result: HDAC3 inhib, PDI inh)
COc1ccc(S(=O)(=O)N[C@@H]2CC[C@@H](CC(=O)NCc3ccccc3F)O[C@@H]2CO)cc1	none (no result: HDAC3 inhib, PDI inh)
O=C(Nc1ccccc1C(=O)O)c1ccc2c(c1)C(=O)N(c1cccc([N+](=O)[O-])c1)C2=O	SIRT5 block 18
O=C(CC1CC1)N1CC2(C1)[C@@H](c1ccccc1)[C@H](CO)N2C(=O)c1cccnc1	none (no result: HDAC3 inhib, PDI inh)
O=C(C[C@H]1C[C@H]2c3cc(NC(=O)Nc4ccccc4)ccc3O[C@H]2[C@@H](CO)O1)NCc1ccncc1	SIRT5 block 18 (no result: HDAC3 inhib, PDI inh)
CC(=O)NC(Cc1c[nH]c2ccccc12)C(=O)OCC(=O)N1CCN(S(=O)(=O)c2ccc(Cl)cc2)CC1 (stereo not drawn)	PDI inh 32 (no result: HDAC3 inhib)
C[C@H](CO)N1C[C@H](C)[C@H](CN(C)C)Oc2ccc(NC(=O)Nc3ccc4c(c3)OCO4)cc2CC1=O	none (no result: HDAC3 inhib, PDI inh)
CCCn1c(SCC(=O)Nc2ccc3c(c2)OCO3)nc2c1c(=O)n(C)c(=O)n2C	SIRT5 block 25
O=C(N[C@@H]1CC[C@@H](CCNC(=O)C2CC2)O[C@@H]1CO)c1ccncc1	none (no result: HDAC3 inhib, PDI inh)
COc1ccc(NC(=O)N[C@@H]2CC[C@H](CC(=O)NCc3ccccn3)O[C@@H]2CO)cc1	none (no result: HDAC3 inhib, PDI inh)
CSc1ccc(C(=O)C2CCCN(C(=O)c3ccc4c(c3)OCO4)C2)cc1 (stereo not drawn)	SIRT5 block 16
COc1cccc(CNC(=O)C[C@H]2CC[C@@H]3[C@@H](COc4ccc(NC(=O)c5cccs5)cc4C(=O)N3C)O2)c1	SIRT5 block 25 (no result: HDAC3 inhib, PDI inh)
Cc1cc(CNC(=O)c2cc(COc3c(F)cccc3F)on2)nn1C	none (no result: HDAC3 inhib)
O=C1C=CCCN1C(=O)/C=C/c1ccccc1	none (no result: HDAC3 inhib, PDI inh)
COc1ccc(NC(=O)N(C)C[C@H]2Oc3ccc(NS(=O)(=O)c4ccc(OC)cc4)cc3CC(=O)N([C@@H](C)CO)C[C@H]2C)cc1	none (no result: HDAC3 inhib, PDI inh)
